Laboratory results reported in PubChem BioAssay AID1159580 (chemical genetic matrix, 2015).
Where “and” joins values, the source holds several entries; their conditions need not be identical. Identical values can stand only once. About 2,000 (36%) of roughly 5,500 compounds were called active. About 18% were inconclusive and are not listed. Cut-off read from the data, not from the text of the source: active = normalized growth mostly below about 0.91 (no sharp cut-off); inconclusive = no clear call, values can overlap the other calls; inactive = mostly above about 0.92. Some of the results follow.

Assay: chemical genetic growth profiling, strain panel (AID 1159580);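 note: tested at 20 µM; growth read once vehicle control cultures reached saturation at 30 °C; 1 = growth at the plate median or of vehicle wells; lower values mean less growth of the strain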
Details: S. cerevisiae deletion strains, growth OD

Measured: normalized growth

Oc1c(I)cc(I)c2cccnc12
active: locus YAL013W, strain DEP1, hits give low values 0.071 | locus YAL021C, strain ccr4, hits give low values 0.091 | locus YAL026C, strain drs2, hits give low values 0.0859 | locus YAL030W, strain snc1, hits give low values 0.0764 | locus YBL061C, strain skt5, hits give low values 0.0816 | locus YBR009C, strain hhf1, hits give low values 0.0997 | locus YBR021W, strain FUR4, hits give low values 0.129 | locus YBR023C, strain chs3, hits give low values 0.077 | locus YBR171W, strain sec66, hits give low values 0.114 | locus YBR229C, strain ROT2, hits give low values 0.0677 | locus YBR231C, strain swc5, hits give low values 0.0701 | locus YBR279W, strain paf1, hits give low values 0.0764 | locus YCL011C, strain gbp2, hits give low values 0.135 | locus YCL016C, strain dcc1, hits give low values 0.0819 | locus YCL029C, strain bik1, hits give low values 0.101 | locus YCL061C, strain MRC1, hits give low values 0.0902 | locus YCL069W, strain vba3, hits give low values 0.0885 | locus YCR088W, strain abp1, hits give low values 0.0854 | locus YDL005C, strain med2, hits give low values 0.104 | locus YDL035C, strain GPR1, hits give low values 0.067 | locus YDL040C, strain nat1, hits give low values 0.073 | locus YDL074C, strain BRE1, hits give low values 0.104 | locus YDL101C, strain DUN1, hits give low values 0.084 | locus YDL185W, strain tfp1, hits give low values 0.0824 | locus YDL192W, strain arf1, hits give low values 0.103 | locus YDR001C, strain nth1, hits give low values 0.0844 | locus YDR069C, strain doa4, hits give low values 0.0819 | locus YDR101C, strain arx1, hits give low values 0.0994 | locus YDR137W, strain rgp1, hits give low values 0.0996 | locus YDR150W, strain NUM1, hits give low values 0.078 | locus YDR159W, strain sac3, hits give low values 0.107 | locus YDR162C, strain NBP2, hits give low values 0.0632 | locus YDR195W, strain ref2 0.337 | locus YDR297W, strain sur2, hits give low values 0.0803 | locus YDR318W, strain mcm21, hits give low values 0.101 | locus YDR334W, strain swr1, hits give low values 0.0842 | locus YDR335W, strain msn5, hits give low values 0.0856 | locus YDR388W, hits give low values 0.0882 | locus YDR392W, strain spt3, hits give low values 0.13 | locus YDR502C, strain sam2, hits give low values 0.106 | locus YEL003W, strain gim4, hits give low values 0.127 | locus YEL037C, strain rad23, hits give low values 0.0807 | locus YEL061C, strain CIN8 (second series), hits give low values 0.0847 | locus YEL061C, strain CIN8, hits give low values 0.073 | locus YER015W, strain faa2, hits give low values 0.0857 | locus YER016W, strain bim1, hits give low values 0.0805 | locus YER110C, hits give low values 0.115 | locus YER111C, strain swi4, hits give low values 0.103 | locus YER155C, strain BEM2 (second series), hits give low values 0.126 | locus YER155C, strain BEM2, hits give low values 0.0881 | locus YER167W, strain BCK2, hits give low values 0.0711 | locus YFR010W, strain ubp6, hits give low values 0.0943 | locus YGL078C, strain dbp3, hits give low values 0.258 | locus YGL086W, strain mad1, hits give low values 0.0789 | locus YGL167C, strain pmr1, hits give low values 0.0938 | locus YGL173C, strain kem1, hits give low values 0.0913 | locus YGL227W, strain vid30, hits give low values 0.0911 | locus YGL240W, strain doc1, hits give low values 0.106 | locus YGL248W, strain PDE1, hits give low values 0.0617 | locus YGL253W, strain hxk2, hits give low values 0.0781 | locus YGR078C, strain PAC10, hits give low values 0.0681 | locus YGR135W, strain pre9, hits give low values 0.102 | locus YGR252W, strain gcn5, hits give low values 0.308 | locus YHR013C, strain ard1, hits give low values 0.141 | locus YHR027C, strain rpn1, hits give low values 0.0845 | locus YHR030C, strain SLT2, hits give low values 0.0746 and 0.163 | locus YHR079C, strain IRE1 (second series), hits give low values 0.0873 | locus YHR079C, strain IRE1, hits give low values 0.135 | locus YHR094C, strain hxt1, hits give low values 0.0952 | locus YHR129C, strain ARP1, hits give low values 0.0776 | locus YHR142W, strain chs7, hits give low values 0.103 | locus YHR200W, strain rpn10, hits give low values 0.2 | locus YIL066C, strain RNR3, hits give low values 0.0647 | locus YIL073C, strain SPO22, hits give low values 0.136 | locus YIL125W, strain kgd1, hits give low values 0.174 | locus YIR030C, strain dcg1, hits give low values 0.095 | locus YJL092W, strain hpr5, hits give low values 0.0768 | locus YJL095W, strain BCK1 (second series), hits give low values 0.0748 | locus YJL095W, strain BCK1, hits give low values 0.081 and 0.123 | locus YJL115W, strain asf1, hits give low values 0.102 | locus YJL129C, strain trk1, hits give low values 0.148 | locus YJL134W, strain LCB3, hits give low values 0.0694 | locus YJL154C, strain vps35, hits give low values 0.0817 | locus YJL164C, strain tpk1, hits give low values 0.0873 | locus YJL166W, strain qcr8, hits give low values 0.0859 | locus YJL168C, strain set2, hits give low values 0.0922 | locus YJL187C, strain SWE1 (second series), hits give low values 0.064
